PubChem BioAssay AID463173 (ICCB-Longwood Screening Facility, Harvard Medical School, 2010)
In all, about 52,000 compounds went through this assay and about 1,700 (3.3%) were called active. The entries come from a sample that favours actives as a whole. A number with no mark means an inactive call. No stated cut-off is given here; in the data, active means survival mostly below about 52% (no sharp cut-off); inactive means mostly above about 56%.

Each compound was assayed on Wild type (assay: growth inhibition of S. aureus wild type versus tarO mutant, primary screen, teichoic acid synthesis inhibitors, RN4220, OD600 (AID 463173)). Settings: S. aureus RN4220 wild type/DeltatarO growth, OD600, 18 h, stronger effect = lower value, screened at 18.75 µg/mL (by protocol).

| Compound | survival |
| --- | --- |
| Cc1cc(C)n(-c2nc3cc(Cl)c(Cl)cc3nc2Nc2ccc(F)cc2C)n1 | 82% |
| CCCCNC(=O)c1cc2n(n1)CCCN(Cc1ccc(C)cc1)C2=O | 0% (active) |
| COc1ccc(C2C(C(N)=O)=C(C)Nc3nc(SCc4ccccc4Cl)nn32)cc1OC (centres undefined) | 143% |
| O=C(CC1(O)C(=O)N(CCc2ccccc2)c2ccc(Br)cc21)c1ccc(F)cc1 (centres undefined) | 4% (active) |
| COc1ccc(N2CCN(c3ncnc4c3nnn4C)CC2)cc1 | -2% (active) |
| COC(=O)c1ccc(CSc2nc3c([nH]c4ccccc43)c(=O)n2-c2cc(C)cc(C)c2)o1 | 0% (active) |
| CCc1ccc(NC(=O)C2CCN(S(=O)(=O)c3cccc(-c4noc(C)n4)c3)CC2)cc1 | 90% |
| COc1ccccc1NC(=O)C1=C(C)Nc2nc(SCc3ccccc3)nn2C1c1ccncc1 (centres undefined) | 83% |
| Cc1cc(N2CCC(C)CC2)nc2ccc(NC(=O)CCC(=O)N3CCN(c4cccc(C(F)(F)F)c4)CC3)cc12 | 64% |
| Cc1ccc(C)c(CN2CCCN(Cc3ccc(F)cc3)S2(=O)=O)c1 | -6% (active) |
| Cc1ccc(N2CCN(S(=O)(=O)c3ccc4[nH]c5c(c4c3)CCCCC5)CC2)c(C)c1 | 135% |
| CCc1ccccc1NC(=O)CCNS(=O)(=O)c1ccc2c(c1)CCCC(=O)N2 | 73% |
| Cc1ccc(Nc2nc(N)nc(CSc3nc4ccccc4s3)n2)cc1 | 32% |
| CCC(C)NC(=O)c1sc2nc(C)c(C(=O)Nc3ccc(Cl)cc3)c(-c3ccc(Br)cc3)c2c1N (centres undefined) | 106% |
| COc1ccc(C2=NN(C(C)=O)C(c3cn(-c4ccccc4)nc3-c3cccs3)C2)cc1 (centres undefined) | 127% |
| Cc1ccccc1Cn1c(=O)n(Cc2ccc(Cl)cc2)c(=O)c2cccnc21 | 82% |
| CCCCCCC1CC=C(C(=O)O)CC1 (centres undefined) | 110% |
| O=C(CN1C(=O)c2ccccc2Sc2ccc(C(=O)N3CCOCC3)cc21)Nc1ccc(Cl)cc1F | 73% |
| COc1cc(OC)cc(C(=O)N2CCN(C(=O)COc3ccccc3)CC2)c1 | 64% |
| Cc1ccc(-c2cnc(NCc3ccc(C(C)C)cc3)n2C)cc1 | -13% (active) |
| COc1ccccc1CNC(=O)CCC1N=C2c3ccccc3N=C(SCc3ccc(C)cc3)N2C1=O (centres undefined) | 118% |
| CCOC(=O)c1ccc(NC(=O)CC2Nc3cccc4cccc(c34)NC2=O)cc1 (centres undefined) | -13% (active) |
| CCCS(=O)(=O)NCCc1sc2nc(-c3ccc(F)cc3)nn2c1C | 60% |
| Cc1ccc(OCC(=O)Nc2c(C(=O)c3ccc(Cl)cc3)oc3ccccc23)cc1C | 129% |
| Cc1ccc(-n2nc(C(=O)N3CCCCC3C)c(=O)n(C)c2=O)cc1 (centres undefined) | 80% |
| CC(C)(C)C1CCc2c(sc(NC(=O)c3cccc(Cl)c3)c2C(N)=O)C1 (centres undefined) | 75% |
| CCOC(=O)/C(C#N)=N\Nc1ccccc1OC | 105% |
| COc1cc(NC(=O)c2sc3nc4n(c(=O)c3c2C)CCCCC4)cc(OC)c1OC | 80% |
| CCN(CCCNC(=O)CSc1cc(=O)n(C)c2ccccc12)c1ccccc1 | 77% |
